Results published in PubChem BioAssay (Tox21).
Results filed as inconclusive are left out. Activity calls are given as the source filed them. Calls come from the whole dose curve; as a rule, active = well fitted activation curve with a large enough effect in the repeat runs; inconclusive = weak or mixed curves; inactive = no such curve, though single readings can be large or run the other way.

Each compound was assayed against Nuclear receptor subfamily 1 group I member 2 (Homo sapiens) (UniProt O75469) (assay: CYP3A4 induction through human pregnane X receptor (PXR) by small molecules, qHTS assay (AID 1346984; note: nearly all actives have a fitted effect of over 40% in size)). Settings: DPX-2 HepG2 PXR, CYP3A4-luciferin luminescence, 24 h; series mostly up to 46.1 µM; activation: at the top concentration.
Excerpt: National Center for Advancing Translational Sciences [NCATS]
NIH Chemical Genomics Center [NCGC]
U.S. Environmental Protection Agency [EPA]
National Institutes of Environmental Health Sciences [NIEHS]
National Toxicology Program [NTP]
The Pregnane X receptor (PXR), a ligand activated nuclear receptor plays a critical role in the regulation of genes involved in drug metabolism and transporters. Activation of PXR is responsible for unwanted adverse drug reactions. PXR binds xenobiotics and when compounds interact with PXR enhances the expression of CYP3A genes. Identifying the compounds with the potential for PXR activation and CYP3A4 induction can be of importance in improving the efficacy of drugs with less toxicity and avoiding drug-drug interactions.
DPX-2 (Puracyp, Inc.) cell lines, used for screening against human PXR activation has HepG2 cells co-transfected with a PXR response element and a luciferase construct containing CYP3A4 promoter. Increase in luciferase activity can be used to identify the compounds that cause the induction of CYP3A4.
DPX-2 cells were dispensed at 2,000 cells per well in 5uL of assay medium into white, solid-bottom 1536-well plates using a Multidrop Combi dispenser (Thermo Scientific). The assay plates were incubated at 37C for 5hr before transferring 23nL of test compounds dissolved in DMSO and positive control via Pintool station (Wako). The assay plates were incubated at 37C for 24hr. After 24hr compound treatment, 1uL of 3uM (final concentration) P450 substrate (P450-Glo CYP3A4 screening system with Luciferin-IPA, Promega) was added by a Flying Reagent Dispenser (FRD, Aurora Discovery). The assay plates were incubated for 3hr at 37C. Then 5ul One-Glo assay reagent (Promega) was added to each plate by an FRD and following 30 min incubation at room temperature, luciferase activity was quantified on a ViewLux plate reader (Perkin Elmer).
% is set by controls: 0 for no effect and ±100 for the full control effect.

SMILES | activation | outcome
O=C(O)c1cc(O)c(O)c(O)c1 | -5.71% (inactive) | 
C#CCN(C)Cc1ccccc1 | -3.01% [at 20.6 µM] (inactive) | 
O=C(O)[C@H](O)[C@@H](O)[C@H](O)[C@H](O)CO |  | inactive
CC(=O)Nc1cccc(O)c1 | 4.08% (inactive) | 
O=c1[nH]c(=O)n([C@H]2C[C@H](O)[C@@H](CO)O2)cc1Br | 3.03% (inactive) | 
OC[C@H]1O[C@@](CO)(O[C@H]2O[C@H](CO)[C@@H](O)[C@H](O)[C@H]2O)[C@@H](O)[C@@H]1O | -8.68% (inactive) | 
OCCOCCOCCO | 5.75% (inactive) | 
CC(c1cc2ccccc2s1)N(O)C(N)=O (centres undefined) | 9.97% (inactive) | 
O=c1[nH]c(=O)n([C@H]2CCCO2)cc1F | -2.36% (inactive) | 
CC1=CCC2CC1C2(C)C (centres undefined) | 3.45% (inactive) | 
C=CCNC(N)=S | -0.0562% (inactive) | 
CCCCCC(N)=O | -3.14% (inactive) | 
CC(=O)OCC(=O)[C@@]12N=C(C)O[C@@H]1C[C@H]1[C@@H]3CCC4=CC(=O)C=C[C@]4(C)[C@H]3[C@@H](O)C[C@@]12C | 3.93% (inactive) | 
CC(=O)Nc1ccccc1 | -4.04% (inactive) | 
